Hit rate of the full screen: of about 310,000 compounds, about 3,600 (1.2%) were called active.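 How the source made its calls: active means ratio plate-corrected score three or more library SD toward inhibition, starting fluorescence score within five deviations; inactive means the rest.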 What follows is part of a selection rich in actives, with near analogues and random picks from the rest.
These compounds were tested against Anoctamin-1 (Mus musculus) (UniProt Q8BHY3) (assay: blockers of mouse ANO1 Ca-activated Cl channel – cell-based, HTS, primary screen (AID 588511;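 on normalized B-score (activity score, 25-100; higher = stronger inhibition): score derived from kinetic fluorescence span divided by baseline fluorescence per well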)). Conditions: HEK293 TMEM16A/YFP iodide influx fluorescence, ionomycin; at 10 µM.
Anoctamin-1 (Mus musculus), sequence (Q8BHY3 whole entry, looked up): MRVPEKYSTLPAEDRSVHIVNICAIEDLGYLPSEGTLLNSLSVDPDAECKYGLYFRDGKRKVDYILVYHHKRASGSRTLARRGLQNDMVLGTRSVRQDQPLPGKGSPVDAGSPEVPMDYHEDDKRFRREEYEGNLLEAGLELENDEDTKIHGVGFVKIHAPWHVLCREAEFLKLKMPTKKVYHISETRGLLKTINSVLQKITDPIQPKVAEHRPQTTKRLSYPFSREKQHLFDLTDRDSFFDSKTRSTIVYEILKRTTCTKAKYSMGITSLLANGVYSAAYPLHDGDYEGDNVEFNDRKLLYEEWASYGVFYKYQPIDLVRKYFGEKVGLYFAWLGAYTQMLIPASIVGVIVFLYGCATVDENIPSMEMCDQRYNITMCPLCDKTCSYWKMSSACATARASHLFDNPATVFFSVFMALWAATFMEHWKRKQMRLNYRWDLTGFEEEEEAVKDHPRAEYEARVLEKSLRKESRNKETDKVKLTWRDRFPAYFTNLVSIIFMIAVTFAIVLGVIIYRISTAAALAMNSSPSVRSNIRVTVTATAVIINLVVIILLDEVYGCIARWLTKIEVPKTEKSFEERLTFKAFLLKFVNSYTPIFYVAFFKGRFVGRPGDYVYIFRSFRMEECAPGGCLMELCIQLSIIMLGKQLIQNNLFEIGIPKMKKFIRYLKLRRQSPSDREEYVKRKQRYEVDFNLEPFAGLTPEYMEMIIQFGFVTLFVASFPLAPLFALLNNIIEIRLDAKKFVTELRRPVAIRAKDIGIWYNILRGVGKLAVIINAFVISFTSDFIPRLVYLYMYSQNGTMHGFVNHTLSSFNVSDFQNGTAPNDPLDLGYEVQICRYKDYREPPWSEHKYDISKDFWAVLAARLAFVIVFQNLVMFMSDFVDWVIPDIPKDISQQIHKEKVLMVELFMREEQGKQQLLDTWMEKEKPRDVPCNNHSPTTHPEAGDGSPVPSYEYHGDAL
With `CCOc1cc(/C=C2/C(=N)N3OC(C)=CC3=NC2=O)ccc1OC` the normalized B-score (activity score, 25-100; higher = stronger inhibition) was “inactive”.
For `COCCCN1C(=O)c2ccc(C(=O)OCC(=O)NCc3ccccc3OC)cc2C1=O`, the normalized B-score (activity score, 25-100; higher = stronger inhibition) was “inactive”.
With `COCc1c(C(=O)N/N=C(\C)c2ccncc2)nnn1-c1nonc1N` the normalized B-score (activity score, 25-100; higher = stronger inhibition) was “inactive”.
For `S=C(NCCc1ccccc1)Nc1ccccc1`, the normalized B-score (activity score, 25-100; higher = stronger inhibition) was “inactive”.
For `Cc1ccccc1C(=O)N1CCC(C(=O)Oc2ccc(C#N)cc2)CC1`, the normalized B-score (activity score, 25-100; higher = stronger inhibition) was “inactive”.
With `O=C(CSc1nc(-c2ccccc2)cs1)Nc1cccc([N+](=O)[O-])c1` the normalized B-score (activity score, 25-100; higher = stronger inhibition) was 100 (active).
In the case of `CC(=O)NC1C(Oc2ccc(C=O)cc2)OC(COC(C)=O)C(OC(C)=O)C1OC(C)=O` (stereo not given), the normalized B-score (activity score, 25-100; higher = stronger inhibition) is reported as “inactive”.
In the case of `CCCc1ccc(-c2csc(NC(=O)Cc3cccs3)n2)cc1`, the normalized B-score (activity score, 25-100; higher = stronger inhibition) is reported as “inactive”.
In the case of `CCOC(=O)N/N=C1\CC(C)S(=O)(=O)c2ccc(Cl)cc21` (stereo not given), the normalized B-score (activity score, 25-100; higher = stronger inhibition) is reported as “inactive”.
`COc1ccc(CCNC(=O)C2CCCN2C(=O)Nc2ccccc2)cc1OC` (stereo not given) was tested, and the normalized B-score (activity score, 25-100; higher = stronger inhibition) was “inactive”.
For `C=CCn1c2ccccc2c2nnc(SCc3[nH]c(=O)[nH]c3C(=O)CCCCC(=O)OCC)nc21`, the normalized B-score (activity score, 25-100; higher = stronger inhibition) was “inactive”.
For `O=c1ccc2cc(S(=O)(=O)NCCCc3ccccc3)ccc2[nH]1`, the normalized B-score (activity score, 25-100; higher = stronger inhibition) was “inactive”.
In the case of `CN1/C(=C\C(=O)c2oc3ccccc3c2N)C(C)(C)c2ccccc21`, the normalized B-score (activity score, 25-100; higher = stronger inhibition) is reported as “inactive”.
For `CCN(CC)S(=O)(=O)c1ccc(Cl)c(NC(=O)c2ccncc2)c1`, the normalized B-score (activity score, 25-100; higher = stronger inhibition) was “inactive”.
For `O=C(CSc1nnc2c(n1)[nH]c1ccccc12)NC1CCCCC1`, the normalized B-score (activity score, 25-100; higher = stronger inhibition) was “inactive”.
With `CC(=O)Oc1ccccc1C(=O)Nc1ncc([N+](=O)[O-])s1` the normalized B-score (activity score, 25-100; higher = stronger inhibition) was 100 (active).
`Cc1ccccc1NC(=O)CNc1ccccc1N1CCCCC1` was tested, and the normalized B-score (activity score, 25-100; higher = stronger inhibition) was “inactive”.
For `Cc1ccc(OCCCC(=O)Nc2ccc(S(=O)(=O)Nc3cc(C)nc(C)n3)cc2)cc1`, the normalized B-score (activity score, 25-100; higher = stronger inhibition) was “inactive”.
For `CC(C)COc1ccc(C(=O)OCC(=O)NCCC2=CCCCC2)cc1`, the normalized B-score (activity score, 25-100; higher = stronger inhibition) was “inactive”.
For `CCCCNC(=O)C1CCC(=O)N1CCc1ccccc1` (stereo not given), the normalized B-score (activity score, 25-100; higher = stronger inhibition) was “inactive”.
In the case of `Cc1nc(CNS(=O)(=O)c2ccc(Oc3ccccc3)cc2)cs1`, the normalized B-score (activity score, 25-100; higher = stronger inhibition) is reported as 100 (active).
With `Cc1oc2nc(SCC(=O)NCc3cccnc3)nc(N)c2c1C` the normalized B-score (activity score, 25-100; higher = stronger inhibition) was 100 (active).
With `Fc1ccc(-c2nnc(CSc3nnc(-c4ccc5c(c4)OCO5)o3)o2)cc1` the normalized B-score (activity score, 25-100; higher = stronger inhibition) was “inactive”.
For `O=C(N[C@@H](Cc1ccccc1)C(=O)OCc1ccccc1)c1nc[nH]c1C(=O)N[C@@H](Cc1ccccc1)C(=O)OCc1ccccc1`, the normalized B-score (activity score, 25-100; higher = stronger inhibition) was “inactive”.
With `COc1ccc(CNc2nnnn2C)cc1` the normalized B-score (activity score, 25-100; higher = stronger inhibition) was 25 (active).
In the case of `COc1ccc(OCCCn2cccc2/C=C2/C(=N)N3OC(C)=CC3=NC2=O)cc1`, the normalized B-score (activity score, 25-100; higher = stronger inhibition) is reported as 25 (active).
In the case of `CCCCn1c(N)c(N(CC(C)C)C(=O)CN(C)S(=O)(=O)c2ccc(F)cc2)c(=O)[nH]c1=O`, the normalized B-score (activity score, 25-100; higher = stronger inhibition) is reported as “inactive”.
In the case of `Cn1cc(C(=O)c2ccc(Cl)cc2Cl)cc1C(=O)NN`, the normalized B-score (activity score, 25-100; higher = stronger inhibition) is reported as “inactive”.
In the case of `Nc1nnc2c(C(F)(F)F)nc3ccccc3n12`, the normalized B-score (activity score, 25-100; higher = stronger inhibition) is reported as “inactive”.
`O=C(Nc1ccc(Cl)cc1)/C(=C1\CCCN1)[N+](=O)[O-]` was tested, and the normalized B-score (activity score, 25-100; higher = stronger inhibition) was “inactive”.
In the case of `CC(C)CC(CCc1ccccc1)OS(N)(=O)=O` (stereo not given), the normalized B-score (activity score, 25-100; higher = stronger inhibition) is reported as “inactive”.
For `CNC(=O)c1[nH]cnc1C(=O)N[C@@H](CC(C)C)C(=O)OC(C)(C)C`, the normalized B-score (activity score, 25-100; higher = stronger inhibition) was “inactive”.
`COc1cccc(-c2nc(CS(=O)(=O)CC(=O)NCCc3ccc(OC)c(OC)c3)c(C)o2)c1` was tested, and the normalized B-score (activity score, 25-100; higher = stronger inhibition) was “inactive”.
In the case of `Fc1cc(F)c2nc(Nc3nc4c(F)cccc4s3)sc2c1`, the normalized B-score (activity score, 25-100; higher = stronger inhibition) is reported as 100 (active).
In the case of `N#CC1=C(SCc2ccc(C#N)cc2)N=C(N)C(c2nc(-c3ccccc3)cs2)C12CCCCC2` (stereo not given), the normalized B-score (activity score, 25-100; higher = stronger inhibition) is reported as “inactive”.
`O=C(Nc1ccccc1N1CCN(C(=O)c2ccccc2)CC1)c1ccco1` was tested, and the normalized B-score (activity score, 25-100; higher = stronger inhibition) was “inactive”.
With `O=C(CCN1C(=O)C2CCCCC2C1=O)Nc1ccc(OC(F)F)cc1` (stereo not given) the normalized B-score (activity score, 25-100; higher = stronger inhibition) was “inactive”.
For `Cc1cccc2c1cnn2C(=O)CCC(=O)NC1CCCCC1`, the normalized B-score (activity score, 25-100; higher = stronger inhibition) was “inactive”.
For `COc1ccc(C(=O)N2CCCCC2C(=O)Nc2ccc(-n3nc(C)cc3C)cc2)o1` (stereo not given), the normalized B-score (activity score, 25-100; higher = stronger inhibition) was “inactive”.
`CCN(CC)S(=O)(=O)c1ccc(N(C)CCc2ccc(OC)c(OC)c2)nc1` was tested, and the normalized B-score (activity score, 25-100; higher = stronger inhibition) was “inactive”.
With `COc1ccc(NC(=O)c2cnc(NS(=O)(=O)c3ccccc3)nc2)cc1` the normalized B-score (activity score, 25-100; higher = stronger inhibition) was “inactive”.
For `Cc1ccccc1NC(=O)C(C)c1ccc(-c2ccccc2)c(F)c1` (stereo not given), the normalized B-score (activity score, 25-100; higher = stronger inhibition) was 100 (active).
`Cc1cc2c(cc1C)N(Cc1ccccc1)C1=NCCCN12` was tested, and the normalized B-score (activity score, 25-100; higher = stronger inhibition) was “inactive”.
For `O=C(NCc1ccncc1)NC12CC3CC(CC(C3)C1)C2`, the normalized B-score (activity score, 25-100; higher = stronger inhibition) was “inactive”.
In the case of `Cc1cc(C)n(CC(=O)Nc2ccc([N+](=O)[O-])cc2)n1`, the normalized B-score (activity score, 25-100; higher = stronger inhibition) is reported as “inactive”.
With `N#Cc1c(-c2ccccc2)nc(SCc2ccc([N+](=O)[O-])cc2)[nH]c1=O` the normalized B-score (activity score, 25-100; higher = stronger inhibition) was “inactive”.
With `Cc1ccccc1OCC(=O)NNC(=O)c1cc(S(=O)(=O)N(C)C)ccc1N1CCCC1` the normalized B-score (activity score, 25-100; higher = stronger inhibition) was “inactive”.
With `CSc1cccc(NC(=S)N(Cc2ccccc2)Cc2ccccn2)c1` the normalized B-score (activity score, 25-100; higher = stronger inhibition) was “inactive”.
In the case of `COc1ccc(-c2nc(CCNC(=O)c3ccc(Br)o3)cs2)cc1`, the normalized B-score (activity score, 25-100; higher = stronger inhibition) is reported as 100 (active).
In the case of `CCCCC(=O)Nc1ccccc1N1CCN(c2ccc(F)cc2)CC1`, the normalized B-score (activity score, 25-100; higher = stronger inhibition) is reported as “inactive”.
In the case of `CC(c1ccccn1)N(CCN(C)C)C(=S)Nc1ccccc1F` (stereo not given), the normalized B-score (activity score, 25-100; higher = stronger inhibition) is reported as “inactive”.
`CSc1ccccc1OCc1cc(C(=O)N2C[C@H]3CC[C@H]2C3)no1` was tested, and the normalized B-score (activity score, 25-100; higher = stronger inhibition) was “inactive”.
`CC1(C)CC(N2CCN(C(c3ccccc3)c3ccccc3)CC2)=CC(=[N+]2CCCCC2)C1` was tested, and the normalized B-score (activity score, 25-100; higher = stronger inhibition) was 100 (active).
`Nc1nnc(SCC(=O)OCc2ccc(Cl)c(Cl)c2)s1` was tested, and the normalized B-score (activity score, 25-100; higher = stronger inhibition) was “inactive”.
`COCc1c(C(=O)OCc2c(C)noc2C)oc2ccccc12` was tested, and the normalized B-score (activity score, 25-100; higher = stronger inhibition) was “inactive”.
